Results: PubChem BioAssay
Calls of active or inactive are those of the source.

Tests used:
[1] = tested on: Plasmodium falciparum Sir2 (PF13_0152, Sir2A); test: pfSir2 binders on small-molecule microarrays, primary screen, biochemical, small-molecule microarray, 635 nm fluorescence (AID 1098); details: small-molecule microarray binding, fluorescence 635 nm; higher = more signal;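 note: score merges spot fluorescence intensity with its signal-to-noise ratio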
[2] = small-molecule microarray binders of probe aDKK1, primary screen, biochemical, biotinylated probe, 635/667 nm fluorescence (AID 1099); details: higher = more signal;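 note: score merges 667nm spot fluorescence with signal to noise across triplicate slides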
[3] = small-molecule microarray binders of probe aCHRDL2, primary screen, biochemical, biotinylated probe, 635/667 nm fluorescence (AID 1100); details: higher = more signal
[4] = splicing luciferase reporter signal modulators, primary screen, spliceosome inhibition project, cell-based, HEK293, splice +/- reporter (AID 1101); details: luminescence, 24 h, higher = more signal, called active from +8 up or from −8 down;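 note: HEK293 cells carrying a splicing-competent luciferase reporter gene; test concentration not given here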
[5] = target: Fibroblast growth factor 10 (Homo sapiens) (UniProt O15520); test: FGF10 binders on small-molecule microarrays, primary screen, biochemical, small-molecule microarray, 635 nm fluorescence (AID 1102); details: FGF10 binding, fluorescence 635 nm, higher = more signal
Chain of Fibroblast growth factor 10 (Homo sapiens) (O15520 whole entry, looked up): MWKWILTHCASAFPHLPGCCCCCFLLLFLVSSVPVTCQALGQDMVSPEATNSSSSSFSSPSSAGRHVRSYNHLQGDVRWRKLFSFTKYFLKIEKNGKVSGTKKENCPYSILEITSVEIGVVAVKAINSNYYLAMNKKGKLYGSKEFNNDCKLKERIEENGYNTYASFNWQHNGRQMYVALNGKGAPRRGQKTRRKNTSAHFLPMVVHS

[6] = tested on: glycogen synthase kinase-3 (GSK3A per assay name; protocol says GSK3B); test: GSK3 binders on small-molecule microarrays, primary screen, biochemical, small-molecule microarray, 635 nm fluorescence, GSK3A (AID 1103); details: small-molecule microarray binding, fluorescence 635 nm; higher = more signal; note: the record names both GSK3A and GSK3B
[7] = target: Epidermal growth factor receptor (Homo sapiens) (UniProt P00533); test: EGFR binders on small-molecule microarrays, primary screen, biochemical, small-molecule microarray, 635 nm fluorescence (AID 1104); details: EGFR binding, higher = more signal;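 note: score merges 667 nm emission intensity with spot signal to noise over triplicate slides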
Chain of Epidermal growth factor receptor (Homo sapiens) (P00533 whole entry, looked up): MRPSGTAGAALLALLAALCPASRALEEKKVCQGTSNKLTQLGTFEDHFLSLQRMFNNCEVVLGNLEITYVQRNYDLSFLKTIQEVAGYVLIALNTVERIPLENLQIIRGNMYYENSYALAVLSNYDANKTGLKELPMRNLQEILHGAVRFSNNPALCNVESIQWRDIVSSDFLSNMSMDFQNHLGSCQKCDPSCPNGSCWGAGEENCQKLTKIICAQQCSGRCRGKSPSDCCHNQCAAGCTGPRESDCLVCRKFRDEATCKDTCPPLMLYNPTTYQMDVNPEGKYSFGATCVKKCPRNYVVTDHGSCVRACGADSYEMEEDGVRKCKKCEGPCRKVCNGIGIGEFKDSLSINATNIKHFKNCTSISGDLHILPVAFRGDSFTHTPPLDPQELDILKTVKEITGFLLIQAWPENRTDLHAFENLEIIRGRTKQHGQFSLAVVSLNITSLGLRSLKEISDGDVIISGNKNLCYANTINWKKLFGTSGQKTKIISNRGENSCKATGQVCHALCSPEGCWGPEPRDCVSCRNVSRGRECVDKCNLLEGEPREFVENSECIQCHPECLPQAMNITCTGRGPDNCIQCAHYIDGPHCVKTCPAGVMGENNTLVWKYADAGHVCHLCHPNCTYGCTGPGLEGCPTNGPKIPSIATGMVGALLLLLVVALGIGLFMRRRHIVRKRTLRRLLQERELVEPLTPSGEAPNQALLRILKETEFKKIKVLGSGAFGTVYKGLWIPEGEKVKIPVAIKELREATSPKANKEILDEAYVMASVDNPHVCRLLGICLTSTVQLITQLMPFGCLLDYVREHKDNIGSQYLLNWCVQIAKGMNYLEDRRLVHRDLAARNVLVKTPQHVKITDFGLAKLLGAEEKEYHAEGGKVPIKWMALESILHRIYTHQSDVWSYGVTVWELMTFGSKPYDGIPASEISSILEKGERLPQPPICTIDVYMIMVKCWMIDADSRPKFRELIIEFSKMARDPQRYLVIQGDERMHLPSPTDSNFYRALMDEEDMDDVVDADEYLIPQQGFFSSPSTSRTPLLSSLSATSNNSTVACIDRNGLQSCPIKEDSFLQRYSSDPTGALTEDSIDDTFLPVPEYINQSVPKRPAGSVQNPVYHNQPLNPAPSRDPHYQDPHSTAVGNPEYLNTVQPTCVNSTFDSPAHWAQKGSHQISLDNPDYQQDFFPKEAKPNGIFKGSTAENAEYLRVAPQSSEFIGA

[8] = target: Follistatin-related protein 3 (Homo sapiens) (UniProt O95633); test: FSTL3 binders on small-molecule microarrays, primary screen, biochemical, small-molecule microarray, 635 nm fluorescence (AID 1105); details: FSTL3 binding, higher = more signal;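 note: score merges emission near 667 nm and signal to noise per printed spot across three slides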
Chain of Follistatin-related protein 3 (Homo sapiens) (O95633 whole entry, looked up): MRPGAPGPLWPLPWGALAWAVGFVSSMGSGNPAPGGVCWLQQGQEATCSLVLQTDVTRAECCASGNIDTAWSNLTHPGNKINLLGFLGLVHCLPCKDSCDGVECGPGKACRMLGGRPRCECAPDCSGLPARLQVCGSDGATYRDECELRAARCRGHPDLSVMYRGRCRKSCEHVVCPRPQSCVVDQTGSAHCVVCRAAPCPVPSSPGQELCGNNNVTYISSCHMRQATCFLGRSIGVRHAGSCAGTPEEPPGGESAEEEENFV

[9] = target: Dickkopf-related protein 1 (Homo sapiens) (UniProt O94907); test: DKK1 binders on small-molecule microarrays, primary screen, biochemical, small-molecule microarray, 635 nm fluorescence scan (AID 1106); details: DKK1 binding, higher = more signal;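 note: score merges emission near 667 nm with signal to noise over three replicate slides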
Chain of Dickkopf-related protein 1 (Homo sapiens) (O94907 whole entry, looked up): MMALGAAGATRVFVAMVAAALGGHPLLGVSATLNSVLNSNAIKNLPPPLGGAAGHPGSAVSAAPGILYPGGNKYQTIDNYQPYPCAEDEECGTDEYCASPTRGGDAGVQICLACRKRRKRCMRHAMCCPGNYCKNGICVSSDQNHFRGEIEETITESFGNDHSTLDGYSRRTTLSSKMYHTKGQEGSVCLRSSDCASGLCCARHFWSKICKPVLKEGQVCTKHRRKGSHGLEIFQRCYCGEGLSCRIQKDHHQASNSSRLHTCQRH

[10] = tested on: Inhibin beta A chain (activin A); test: INHBA (activin A) binders on microarrays, primary screen, biochemical, small-molecule microarray, 635 nm fluorescence scan (AID 1107); details: small-molecule microarray binding, higher = more signal;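 note: mouse activin A protein probed at 4.33 µg/mL on printed slides; score merges bound-protein fluorescence near 667 nm with spot signal-to-noise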
[11] = tested on: Human papillomavirus type 1a protein E7 (residues 44-93); test: HPV1a E7 fragment binders on microarrays, primary screen, biochemical, small-molecule microarray, residues 44-93, 635 nm fluorescence (AID 1108); details: small-molecule microarray binding, fluorescence 635 nm; higher = more signal;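 note: E7 fragment applied at 1 µg/mL in TBST for 1 h at 4 C; score combines spot fluorescence with its signal to noise ratio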
[12] = modulators of HCV replicon luciferase signal, primary screen, HCV replication inhibitor project, Huh7 cells, luciferase reporter (AID 1109); details: 48 h, higher = more signal;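 note: huh7 hepatoma cells harbouring a luciferase neomycin HCV replicon reporter; luciferase luminescence as measure of HCV replicon replication; test concentration not given here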
[13] = target: Left-right determination factor 2 (Homo sapiens) (UniProt O00292); test: LEFTY2 binders on small-molecule microarrays, primary screen, biochemical, small-molecule microarray, 635 nm fluorescence scan (AID 1110); details: LEFTY2 binding, higher = more signal
Chain of Left-right determination factor 2 (Homo sapiens) (O00292 whole entry, looked up): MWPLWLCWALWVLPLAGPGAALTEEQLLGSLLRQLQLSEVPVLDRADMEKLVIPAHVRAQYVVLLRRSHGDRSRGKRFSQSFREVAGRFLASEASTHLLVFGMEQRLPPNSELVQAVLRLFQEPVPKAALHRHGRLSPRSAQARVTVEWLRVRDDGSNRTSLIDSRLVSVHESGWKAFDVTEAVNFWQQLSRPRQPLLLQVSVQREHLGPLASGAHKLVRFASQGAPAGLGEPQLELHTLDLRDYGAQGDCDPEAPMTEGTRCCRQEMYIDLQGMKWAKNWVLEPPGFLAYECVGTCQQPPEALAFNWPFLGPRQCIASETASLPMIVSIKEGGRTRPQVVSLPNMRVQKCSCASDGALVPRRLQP

[14] = target: Calmodulin-1 (Homo sapiens) (UniProt P0DP23); test: CALM1 binders on microarrays, EGTA buffer, profiling panel, biochemical, small-molecule microarray, Cy5-labelled CALM1 (AID 1111); details: Cy5-CALM1 binding fluorescence, higher = more signal;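 note: labelled calmodulin applied in Tris saline Tween buffer holding calcium plus EGTA and DTT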
[15] = target: Calmodulin-1 (Homo sapiens) (UniProt P0DP23); test: calcium-bound CALM1 binders on microarrays, profiling panel, artefact control for SMM control-protein annotation, biochemical, small-molecule microarray, Cy5-labelled CALM1, plus calcium (AID 1112); details: Cy5-CALM1 binding fluorescence, higher = more signal;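 note: score merges spot fluorescence with signal to noise from triplicate slides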
[16] = small-molecule microarray binders of probe aWnt5a, primary screen, biochemical, biotinylated probe, 635/667 nm fluorescence (AID 1113); details: higher = more signal;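 note: score merges 667 nm fluorescence intensity with signal-to-noise per printed feature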
[17] = small-molecule microarray binders of probe aShh, primary screen, biochemical, biotinylated probe, 635/667 nm fluorescence (AID 1114); details: higher = more signal;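 note: probe is biotin-labelled aShh protein from a stem cell growth factor screen; measures binding of labelled protein to compounds printed on the slide; score merges feature fluorescence at 667 nm with signal-to-noise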
[18] = small-molecule microarray binders of probe aNog, primary screen, biochemical, biotinylated probe, 635/667 nm fluorescence (AID 1115); details: higher = more signal;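 note: probe is biotinylated aNog protein used at 0.15 µg/mL for 1 h at 4 C; z-score combines 667 nm fluorescence of each spot with its signal to noise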
[19] = target: Torsin-1A-interacting protein 1 (Homo sapiens) (UniProt Q5JTV8); test: LAP1 binders from COS7 cell lysate, primary screen, small-molecule microarray, 635/667 nm fluorescence (AID 1116); details: COS7-hLAP1 lysate binding, 635 nm fluorescence, higher = more signal
Chain of Torsin-1A-interacting protein 1 (Homo sapiens) (Q5JTV8 whole entry, looked up): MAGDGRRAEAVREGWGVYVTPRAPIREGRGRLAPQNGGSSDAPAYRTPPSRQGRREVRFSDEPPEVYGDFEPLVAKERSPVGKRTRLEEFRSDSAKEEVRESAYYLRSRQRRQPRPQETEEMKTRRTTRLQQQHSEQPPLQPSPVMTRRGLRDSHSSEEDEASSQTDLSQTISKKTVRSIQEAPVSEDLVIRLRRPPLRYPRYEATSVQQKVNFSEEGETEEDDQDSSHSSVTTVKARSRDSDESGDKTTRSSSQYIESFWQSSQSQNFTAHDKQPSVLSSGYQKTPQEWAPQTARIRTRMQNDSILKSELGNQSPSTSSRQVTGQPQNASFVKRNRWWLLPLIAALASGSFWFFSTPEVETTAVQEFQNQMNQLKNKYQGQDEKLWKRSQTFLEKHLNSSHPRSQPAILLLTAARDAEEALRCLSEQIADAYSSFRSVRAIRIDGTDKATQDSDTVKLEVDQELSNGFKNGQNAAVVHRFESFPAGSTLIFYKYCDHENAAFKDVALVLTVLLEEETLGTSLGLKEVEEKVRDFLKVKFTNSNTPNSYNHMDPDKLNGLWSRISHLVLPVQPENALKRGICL

[20] = target: Alpha-bungarotoxin (Bungarus multicinctus) (UniProt P60615); test: alpha-bungarotoxin binders on microarray, profiling panel, artefact control for SMM control protein annotation, biochemical, small-molecule microarray, Alexa647 label, 635/667 nm fluorescence (AID 1117); details: alpha-BTX-A647 binding fluorescence, higher = more signal
Chain of Alpha-bungarotoxin (Bungarus multicinctus) (P60615 whole entry, looked up): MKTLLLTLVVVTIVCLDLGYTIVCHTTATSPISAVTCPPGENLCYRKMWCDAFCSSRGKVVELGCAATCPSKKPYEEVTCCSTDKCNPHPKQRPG

Row | Compound | composite z-score [1] | composite z-score [2] | composite z-score [3] | z-score [4] | composite z-score [5] | composite z-score [6] | composite z-score [7] | composite z-score [8] | composite z-score [9] | composite z-score [10] | composite z-score [11] | z-score [12] | composite z-score [13] | composite z-score [14] | composite z-score [15] | composite z-score [16] | composite z-score [17] | composite z-score [18] | composite z-score [19] | composite z-score [20]
1 | C=C(/C(=C/C[C@H](OC(C)=O)c1ccc(OCCO)cc1)c1cc(C(=O)OC)ccc1OC)C(C)C | 1.53 | 0.0971 | -0.188 | -0.045 (inactive) | 1.12 | 0.451 | -0.296 | 0.647 | 0.196 | 0.326 | 1.16 | -1.19 | 0.323 | 1.17 | 0.116 | -0.0721 | -0.2 | 0.775 | 1.2 | 0.179
2 | OCCCC1=CC(C2CC2)N(Cc2cccc(OC(F)(F)F)c2)CC1 (stereo not given) | 1.13 | -0.454 | -0.286 | 0.0563 (inactive) | -0.963 | -0.798 | -0.651 | -0.556 | 0.161 | 0.526 | -0.928 | -1.32 | -0.119 | -0.968 | 0.115 | -0.178 | -0.321 | -0.641 | 1 | -0.478
3 | O=C1C2C=CC(C(O)c3c(F)cccc3Cl)N(Nc3ccccc3F)C2C(=O)N1c1ccccc1 (stereo not given) | 0.537 | 0.923 | 1.09 | 1.4 (inactive) | 1.28 | 0.533 | -0.0195 | 0.551 | -0.62 | 0.87 | 1.43 | -0.665 | -0.165 | 1.24 | 0.265 | 0.0136 | 0.701 | 0.933 | 1.43 | 0.543
4 | C=CC[C@]1(C(N)=O)N=C(c2ccc(OCCCO)cc2)O[C@H]1c1ccccc1 | 1.3 | 0.351 | 1.11 | 0.27 (inactive) | -0.304 | -0.195 | -1.03 | -0.882 | -0.539 | 1.08 | -0.434 | -0.31 | -0.524 | 0.27 | -0.665 | -0.0685 | 0.401 | 0.041 | 1.59 | 0.947
5 | CC(C)[Si](C#C[Si](C(C)C)(C(C)C)C(C)C)(O[C@H](C)c1cn(Cc2ccccc2)nn1)C(C)C | 0.733 | -0.0531 | -0.252 | -0.9 (inactive) | 0.584 | 0.856 | 0.361 | 0.688 | 0.0811 | -0.353 | 1.2 | 0.16 | 0.409 | 0.634 | 0.142 | -0.0893 | -0.221 | -0.33 | 0.182 | 0.717
6 | CC1CC/C=C\[C@H]2OC34C=CCN(c5ccc6ccccc6c5)C(=O)[C@H]3N(CCO)C(=O)[C@@H]4C2C(=O)O1 (stereo not given in full) | 1.76 | -0.122 | 0.915 | -0.538 (inactive) | -0.681 | -0.844 | -1.13 | -0.391 | -1.02 | 0.838 | -0.619 | -0.626 | -2.09 | -0.832 | -0.202 | -0.205 | 0.192 | 0.831 | 3.26 | -1.01
7 | COC(=O)C(CC#Cc1ccc2c(c1)[C@]1(C(=O)N2)[C@H](c2ccccc2OCCO)N2[C@H](c3ccccc3)[C@H](c3ccccc3)OC(=O)[C@H]2[C@@H]1C(=O)O)C(=O)OC | 1.49 | 0.666 | 0.0004 | -0.597 (inactive) | 0.738 | 0.93 | 0.28 | 0.356 | 0.278 | 1.04 | 1.43 | -0.567 | 0.17 | 1.61 | 0.701 | 0.0597 | 0.218 | 0.0258 | 0.967 | 1.94
8 | COC(=O)[C@@]1(CCC(=O)OC(C)(C)C)N=C(c2ccc(OCCCO)cc2)O[C@H]1c1ccccc1 | 1.22 | 0.592 | 0.997 | 0.509 (inactive) | -0.19 | -0.0344 | -1.03 | -0.808 | -0.239 | 0.501 | 0.255 | -1.79 | -0.211 | 0.0108 | -0.181 | -0.0161 | 0.351 | 0.711 | 0.692 | 0.629
9 | COC(=O)C[C@H]1O[C@@H](CCc2ccccc2)[C@@H](C)[C@@H]1[Si](C)(C)c1ccc(OC)cc1 | -1.04 | -0.0884 | -0.149 | 0.0234 (inactive) | -0.587 | -1.04 | 0.239 | -0.232 | 0.149 | 0.0026 | -0.504 | -0.638 | -0.0374 | -0.606 | 0.125 | -0.232 | -0.439 | -0.266 | -0.562 | -0.763
10 | C=CCOC(=O)[C@H]1[C@@H]2C(=O)O[C@@H](c3ccccc3)[C@@H](c3ccccc3)N2[C@@H](c2ccc(OCCOC(=O)[C@H]3C[C@H]4C(=O)N[C@@H](CCCCN(C)C)C(=O)N4[C@H]3c3cccc(OCCO)c3)cc2)[C@]12C(=O)Nc1ccc(I)cc12 | 0.79 | -0.267 | -0.254 | 1.52 (inactive) | 1.32 | 1.16 | 0.527 | 1.46 | 1.07 | 1.11 | 1.4 | -2.45 | 0.713 | -0.0131 | -0.12 | 0.108 | 0.0671 | 1.18 | 0.811 | 1.27
11 | CCCNC(=O)[C@@]1(Sc2ccc(C)cc2)CC(=O)N(Cc2ccccc2C(F)(F)F)[C@@H]1c1ccc(CO)cc1I | 1.53 | 0.277 | 0.726 | -1.6 (inactive) | 0.441 | 0.119 | -0.293 | 1.01 | 0.262 | 1.24 | 1.38 | -1.91 | -0.0375 | -0.214 | -0.611 | -0.0519 | 0.0639 | 0.134 | 0.332 | 1.62
12 | C=CCNC(=O)[C@H]1[C@@H]2C(=O)O[C@@H](c3ccccc3)[C@@H](c3ccccc3)N2[C@@H](c2ccc(OCCO)cc2)[C@]12C(=O)Nc1ccc(C#CCC(C(=O)OC)C(=O)OC)cc12 | 1.25 | 0.313 | 0.655 | 0.279 (inactive) | 1.29 | 1.09 | 0.787 | 1.25 | 0.83 | 0.559 | 0.694 | -2.22 | 1.37 | 0.832 | 0.478 | 0.0805 | -0.254 | -0.126 | 0.357 | 1.34
